Data from ChEMBL document CHEMBL4303122, “Identification of potential treatments for COVID-19 through artificial intelligence-enabled phenomic analysis of human cells infected with SARS-CoV-2” (2020).
Whole data set: some 1,600 compounds, median “Hit score” near 0.13, cut for the highest 2% near 0.46. What follows is part of a selection rich in the highest values, with near analogues and random picks from the rest.

The compounds below were run on SARS-CoV-2 (assay: Antiviral activity against SARS-CoV-2 (USA-WA1/2020 strain) measured by imaging in HRCE cells at MOI 0.4 after 96 hrs (reported as hit score from 0-1 for on-disease vs off-disease activity: scores >0.6 considered hits)).
Format: functional, Homo sapiens

| SMILES | Hit score |
| --- | --- |
| C[C@H](CCC(=O)O)[C@H]1CC[C@H]2[C@@H]3[C@H](O)C[C@@H]4C[C@H](O)CC[C@]4(C)[C@H]3C[C@H](O)[C@]12C [CHOLIC ACID] | 0.1604 |
| CC/C=C\C/C=C\C/C=C\C/C=C\C/C=C\CCCC(=O)O [ICOSAPENT] | 0.1484 |
| CC1(C)S[C@@H]2[C@H](NC(=O)[C@H](N)c3ccc(O)cc3)C(=O)N2[C@H]1C(=O)[O-].[Na+] [AMOXICILLIN SODIUM] | 0.05468 |
| C=C1/C(=C\C=C2/CCC[C@]3(C)[C@@H]([C@H](C)OCCC(C)(C)O)CC[C@@H]23)C[C@@H](O)C[C@@H]1O [MAXACALCITOL] | -0.1282 |
| CC(=O)O[C@H]1C[C@@H]2CC[C@@H]3[C@H](CC[C@@]4(C)[C@H]3C[C@H]([N+]3(C)CCCCC3)[C@@H]4OC(C)=O)[C@@]2(C)C[C@@H]1[N+]1(C)CCCCC1 [PANCURONIUM] | 0.09762 |
| O=C(O)[C@@H]1CCCN1 [PROLINE] | 0.14 |
| CN1CC(=O)N2[C@H](c3ccc4c(c3)OCO4)c3[nH]c4ccccc4c3C[C@@H]2C1=O | 0.2898 |
| CC[C@@H]1/C=C(\C)C[C@H](C)C[C@H](OC)[C@H]2O[C@@](O)(C(=O)C(=O)N3CCCC[C@H]3C(=O)O[C@H](/C(C)=C/[C@@H]3CC[C@H](Cl)[C@H](OC)C3)[C@H](C)[C@@H](O)CC1=O)[C@H](C)C[C@@H]2OC [PIMECROLIMUS] | 0.2951 |
| O=C(C[S+]([O-])Cc1ccco1)NC/C=C\COc1cc(CN2CCCCC2)ccn1 (stereo not drawn) [LAFUTIDINE] | 0.2245 |
| CCc1cc2c(cc1CC)CC(NC[C@H](O)c1ccc(O)c3[nH]c(=O)ccc13)C2 [INDACATEROL] | -0.2891 |
| Cc1cc(S(=O)(=O)[O-])c2c(C)ccc(C(C)C)cc1-2.[Na+] [SODIUM GUALENATE] | 0.2044 |
| Cc1oc(=O)oc1COC(=O)C1=C([C@H]2CCCO2)S[C@@H]2[C@@H]([C@@H](C)O)C(=O)N12 [FAROPENEM MEDOXOMIL] | 0.000691 |
| COc1ccc(CCNCC(O)COc2cccc(C)c2)cc1OC (stereo not given) [BEVANTOLOL] | 0.3675 |
